In PubChem BioAssay (NCI):
Values joined by “and” are separate entries in the source; they are usually repeats but may differ in a detail not shown here. Equal values may be shown once. Compounds without any hit were thinned out: in the full panel of roughly 83,000, 20% have a hit.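 The endpoint reported here, percent growth, reads 100 for growth as untreated, 0 for no net growth and -100 for all cells dead.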 Active and inactive are the calls of the source.

system: OVCAR-8 ovarian; experiment: NCI-60 one-dose screen, 48 h (100 = growth as untreated, 0 = no growth, -100 = all killed); conditions: 10 µM
Procedure: Growth inhibition of the OVCAR-8 human tumor cell line is measured as a screen for anti-cancer activity. Cells are grown in 96 well plates and exposed to the test compound for 48 hours. Compounds are tested at a single concentration, which is 10^-5 M for most compounds. The reported endpoint is percent growth (GI% or GIPRCNT), where numbers from 0 - 100% represent growth inhibition, and numbers from -100% - 0 represent cell death. For example, a value of 40 represents 60% growth inhibition. A value of 0 means no net growth occurred over the course of the experiment. A value of -40 indicates 40% of cells at the beginning of the experiment died by the end of the experiment. A value of -100 means all cells are dead at the end of the experiment.
NCI-60 Human Tumor Cell Lines Screen was performed using the standard one-dose NCI protocol, which is described in more detail at https://dtp.cancer.gov/discovery_development/nci-60/default.htm.
Compounds with GIPRCNT values below 10 were considered active. Activity score was based on GIPRCNT using the following formula: […]
Score is 0 for GIPRCNT values of 100 or above, 50 for GIPRCNT values of 0, and 100 for GIPRCNT values of -100.

SMILES	growth
CC(=O)/C=C/c1ccc(OCc2ccc(Cl)cc2)cc1	90.1% (inactive)

same assay, conditions: 10 µM unless noted

SMILES	growth
C=C(C)[C@@H]1CC[C@]2(C)[C@H](CC(=O)N[C@H]3[C@@H]4C[C@](C)(C(=O)OC)CC[C@]4(C)CC[C@]32C)[C@@]1(C)CCC#N	78.7% (inactive)
CCCCC1=C(Br)C(=O)c2nc(C)ccc2C1=O	88.3% (inactive)
O=C(N=Nc1c(O)[nH]c2ccccc12)Nc1ccc(Br)cc1	98.9% (inactive)
C[C@]12CCc3c(ccc4cc(O)ccc34)[C@@H]1C[C@H](O)[C@@H]2O	94% (inactive)
NS(=O)(=O)OCC1OC(n2cnc3cncnc32)C(O)C1O (stereo not given)	1.63% [0.1 µM] (active) and 1.09% [0.1 µM] (active)
COc1cc(NS(=O)(=O)C(C)C)cc(-c2cc(-c3ccc(N4CCNCC4)cc3)cnc2N)c1	96.6% (inactive)
Cc1ccccc1SSc1ccccc1C	84.1% (inactive)
CCCCCCCCCCCCCCCCCCOc1cccc(CC(=O)OCC[N+](CC)(CC)CC)c1	41.4% (inactive)
COc1cc(-c2nc3occn3c2-c2ccnc(NCCCNS(=O)(=O)c3ccc(O)cc3)n2)ccc1F	98.4% (inactive)
O=C([C@H]1C[C@H]1c1ccc(S(F)(F)(F)(F)F)cc1)N1CCN(c2cc(Cl)ccc2C(F)(F)F)CC1	92.2% (inactive)
N=c1ccccn1CCO	104% (inactive)
CCNC(=O)Oc1ccc(/C(=C(/C)Cc2ccc(OC)cc2)c2ccc(OCCN(CC)CC)cc2)cc1	74.8% (inactive)
C#CCOCC1CN(C)C(=O)O1 (stereo not given)	94.1% (inactive)
CCN(CC)CCOc1ccc(/C(=C(\Cl)c2ccccc2)c2ccccc2)cc1	67.2% (inactive) and 104% (inactive)
CCCCCCCCCCCCCCCC(=O)O[C@@H]1[C@@H](O)[C@@H](O)C([C@H](NC(=O)[C@@H]2C[C@@H](CCC)CN2C)[C@H](C)Cl)O[C@@H]1SC (stereo not given in full)	103% (inactive)
O=C(CCCOc1ccc(Br)cc1)Nc1ncc(Cc2ccc(F)cc2)s1	91.5% (inactive)
CN1CCN(c2ccc(Nc3ncc(C(N)=O)c(NCCCNC(=O)C4CCC4)n3)cc2)CC1	71.6% (inactive)
Cc1ccc2c(c1)C(C)Cc1c(ncnc1-n1cnc3cc(C)ccc31)N2C (stereo not given)	0.0907% (active)
Cc1ccc(/C=C2\COc3ccc(O)c(O)c3C2=O)cc1	4.95% (active)

SMILES	growth
O=C(CCN1CCOCC1)Nc1cccc(-n2cc(-c3ccncc3)c(-c3ccc(Cl)c(O)c3)n2)c1	39.5% (inactive)
O=S(=O)(Nc1ccc(F)cc1)c1ccc(-c2cnc(C3CC3)o2)cc1	30.4% (inactive)
CC1(C)C(N)=Nc2cc(OCCCN3Cc4ccc(OCCc5cn(CC(=O)N6CCC(CCN7CCCC7)CC6)nn5)cc4C3)c(OCC3CC3)cc21	92% (inactive)
CCOC(=O)C(=CCC(C)C)C(=O)OCC	109% (inactive)
N#C/C(=N\Nc1ccc(Cl)cc1)C(=O)Nc1cc(-c2ccccc2)nn1-c1ccccc1	25.6% (inactive)
O=Nc1c(O)ccc2ccccc12	-3.35% (active) and 93% (inactive)
CCOC(=O)C(=Cc1ccc(C#N)cc1)C(=O)OCC	34.5% (inactive)
Nc1n[nH]c2cccc(C#Cc3cccc(NC(=O)c4ccc(N5CCOCC5)c(C(F)(F)F)c4)c3)c12	10.7% (inactive)
O=C1C(=C(O)c2ccccc2)C(=O)c2ccccc21	105% (inactive)
CS(=O)(=O)Nc1cc(-c2ccc3ncnc(Nc4ccc(F)c(Cl)c4)c3c2)cnc1Cl	15.8% (inactive)
Cn1cc(-c2nc3c(F)cc4[nH]ncc4c3c3c2CCCC3)c(C(F)F)n1	73% (inactive)
COc1cc2c(cc1OCCCOC1=C=C=C(c3ccc4c(c3)c3cc(-c5ccc(OCCCOc6cc7c(cc6OC)C(=O)N6CCC[C@H]6C=N7)cc5)ccc3n4S(=O)(=O)c3ccc(C)cc3)C=C1)N=C[C@@H]1CCCN1C2=O	23.9% (inactive)
Cc1ccc(Cl)cc1N1CCN(C(=O)[C@@H]2C[C@@H]2c2ccc(F)cc2)CC1	90.5% (inactive)
CCN1C(=O)/C(=c2\sc3n(c2=O)C2C(NN=3)N(CC)C(=O)N2CC)c2ccccc21 (stereo not given)	31.8% (inactive)
O=C1/C(=C/c2ccccc2[N+](=O)[O-])Cc2ccccc21	0.344% (active) and 59.9% (inactive)
COc1cc(/C=C2\C(=O)N(CCCCn3c4ccccc4c(=O)c4ccccc43)c3ccccc32)cc(OC)c1O	50.1% (inactive)
COc1c(NC=O)c2c(c([N+](=O)[O-])c1OC)C(=O)OC2	101% (inactive) and 109% (inactive)
Cn1cc(-c2csc(-c3cn(CCOC(N)=O)c4ccccc34)n2)c2cccnc21	89.4% (inactive)
CCC(=O)Oc1cc(Cl)c(Cl)cc1Cl	96.9% (inactive)

same assay, conditions: 100 µM

SMILES	growth
CC(=O)/C=C/c1ccc(OCc2ccc(Cl)cc2)cc1	34.4% (inactive)
